PubChem BioAssay AID651558 (National Center for Advancing Translational Sciences (NCATS), 2012)
The whole screen tested about 1,200 compounds, of which about 480 (40%) were called active. About 29% were inconclusive and are not listed. The call rests on the fitted dose curve; in most records, active means well fitted inhibition curve with a large enough effect; inconclusive means small, poorly fitted or top-dose-only effect; inactive means no such curve, though single readings can be large or run the other way. Some of the results follow.

Assay: qHTS Assay to Find Inhibitors of Chronic Active B-Cell Receptor Signaling: Hit Validation in Primary Screen; further: nearly all actives have a fitted effect of over 75% in size
Conditions: ABC-DLBCL IkB-luc/CBR ratio luminescence, 4 h; series mostly up to 46.1 µM
Outline: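 Concentration series (3 nM to 46 uM) tested on TMD8 cells induced with doxycycline for 4 h. Filter-corrected green (IkBa fusion) over red (unfused) luciferase signal; Data were normalised to 10 uM MG-132 and untreated cell wells.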
Potency means the concentration at half of the fitted maximal effect.

SMILES | Potency
Nc1nc(Cl)nc2c1ncn2[C@@H]1O[C@H](CO)[C@@H](O)[C@H]1O | 0.92 µM (active)
O=C1N[C@H]2CC=C[C@H]2Nc2ccccc21 | inactive
CCN(CC(=O)NCc1ccc(F)cc1)C(=O)/C=C/c1ccc(OC)c(S(=O)(=O)NC(C)C)c1 | 18.4 µM (active)
COc1cc(C(=O)N/N=C(\C)c2ccc3c(c2)OCO3)cc(OC)c1OC | 18.4 µM (active)
CCOc1ccccc1N1CSC2=C(C#N)C(c3c(OC)ccc4ccccc34)CC(=O)N2C1 (stereo unspecified) | inactive
Cc1ccc(NS(=O)(=O)c2cc(-c3n[nH]c(=O)c4ccccc34)ccc2C)cc1 | 18.4 µM (active)
Oc1cccc(/C=N/Nc2ccc(Cl)nn2)c1O | 14.6 µM (active)
Cc1cc(C)c2ccc(/C=N/O)nc2c1O | inactive
C=CCNC(=S)N/N=C/c1ccc(C(F)(F)F)cc1 | inactive
CC1=CC(C)(C)N(S(=O)(=O)c2ccc(C)cc2)c2ccccc21 | 14.6 µM (active)
O=C(NC(=S)Nc1cccc(F)c1)c1cccc([N+](=O)[O-])c1 | inactive
COc1ccc(C2CC(=O)Nc3cc(OC)c(OC)cc32)cc1Br (stereo unspecified) | 20.6 µM (active)
Cc1cc(C)cc(NS(=O)(=O)c2ccc(-c3cnc(C4CC4)o3)cc2)c1 | 2.06 µM (active)
Cc1cc(C(=O)OCC(=O)NCc2ccco2)c(C)n1-c1ccc(F)cc1 | inactive
COc1ccc(/C=N/NC(=O)CCn2cnc(-c3ccccc3)c2-c2ccccc2)cc1 | 2.31 µM (active)
COc1cc(C(=O)NNC(=S)Nc2ccc(S(N)(=O)=O)cc2)cc(OC)c1OC | inactive
Nc1ncnc2c1ncn2[C@@H]1O[C@H](CNCc2cccc(C#Cc3ccccc3)c2)[C@@H](O)[C@H]1O | inactive
CNc1nc(N)c([N+](=O)[O-])c(NCc2ccccc2)n1 | inactive
COc1ccc(OC)c(/C=C/c2ccc3cccc(O)c3n2)c1 | 20.6 µM (active)
COc1cc2c(c(OC)c1OC)-c1ccc(N(C)CC(OC)OC)c(=O)cc1[C@@H](NC(C)=O)CC2 | 5.8 µM (active)
CCN(CC)S(=O)(=O)c1ccc(N/N=C(\C)c2ccc(OC)cc2O)nc1 | inactive
CCOC(=O)C(C)N1C(=O)S/C(=C/c2cc(C)n(-c3ccccn3)c2C)C1=O (stereo unspecified) | inactive
CC(=O)Nc1ccc(S(=O)(=O)NCC(=O)OC(C)c2ccccc2Cl)cc1 (stereo unspecified) | inactive
Cc1ccc(C)c(NS(=O)(=O)c2ccc(-c3cnc(C4CC4)o3)cc2)c1 | 1.03 µM (active)

SMILES | Potency
O=[N+]([O-])c1cc(/C=N/O)ccc1Sc1ccccc1 | inactive
COc1cc(OC)cc(C(=O)NCc2ccc3c(c2)CCN3C(=O)c2ccccc2)c1 | 10.3 µM (active)
C[C@H]1C[C@@H]2[C@H]([C@@H](O)C[C@@]3(C)[C@H]2CC[C@]3(O)C(=O)CO)[C@@]2(C)C=CC(=O)C=C12 | inactive
COc1ccc2c(c1)C(C)=CC(C)(C)N2S(=O)(=O)c1ccc(Br)cc1 | 3.26 µM (active)
CCO[C@H]1OC(C(=O)NCc2nc3ccccc3[nH]2)=C[C@@H](C2CC2)[C@@H]1CCCO | 18.4 µM (active)
Cc1cccc(C(=O)Oc2ccc(/C=N/O)cc2)c1 | inactive
O=C(O)CCCCCCCCc1cn(Cc2ccc(C(=O)c3ccccc3)cc2)nn1 | inactive
COc1cc2cnc(-c3ccccc3)cc2cc1OC | 20.6 µM (active)
CC(C)Oc1ccccc1C1CC(=O)Nc2cc3c(cc21)OCCO3 (stereo unspecified) | 8.2 µM (active)
Nc1ncnc2c1ncn2C1OC(C(=O)NC2CC2)C(O)C1O (stereo unspecified) | 0.058 µM (active)
Cc1ccc(/C=[N+](\[O-])c2ccc(N(C)C)cc2)c2nsnc12 | inactive
O=[N+]([O-])c1cc(O)c2ncccc2c1 | inactive
C=CCn1c(SCc2c(C)noc2C)nc2ccccc2c1=O | 14.6 µM (active)
COc1cc(C(=O)O/N=C(\N)c2ccc([N+](=O)[O-])cc2)cc(OC)c1OC | inactive
CCn1ncc(C2=NOC(C(=O)NCc3ccc(Cl)cc3)C2)c1C (stereo unspecified) | 8.2 µM (active)
CCOc1cc(-c2cc(-c3ccc(NC(C)=O)cc3)nc(N)c2C#N)ccc1O | 20.6 µM (active)
COc1cc(C2=NOC(C(=O)NCc3ccc(F)cc3)C2)cc(OC)c1OC (stereo unspecified) | 4.61 µM (active)
Cc1cccc(N(C)S(=O)(=O)c2ccc(-c3cc(C)no3)s2)c1 | inactive
CCOc1ccc(Nc2cc(C)nc(-n3nc(C)cc3C)n2)cc1 | 3.26 µM (active)
CC[C@]1(O)C[C@@H]2CN(CCc3c([nH]c4ccccc34)[C@@](C(=O)OC)(c3cc4c(cc3OC)N(C)[C@H]3[C@@](O)(C(=O)OC)[C@H](OC(C)=O)[C@]5(CC)C=CCN6CC[C@]43[C@@H]65)C2)C1 | 0.0461 µM (active)
S=C(Nc1ccccn1)c1ccccn1 | inactive
CNC(=O)[C@H]1O[C@@H](n2cnc3c(NCc4cccc(I)c4)nc(Cl)nc32)[C@H](O)[C@@H]1O | 2.31 µM (active)
C/C(=N\NC(=O)c1ccc(F)cc1)c1ccccn1 | inactive
COc1ccc(/C=N/NC(=O)c2[nH]c3ccc(C)cc3c2-c2ccccc2)c(C(=O)O)c1OC | inactive

SMILES | Potency
CCOC(=O)c1[nH]c(C)c(C(=O)c2cc(F)ccc2F)c1C | 11.6 µM (active)
CCOC(=O)c1[nH]c(C)c(C(=O)N2CCc3ccccc32)c1C | 4.61 µM (active)
CN(CC(=O)Nc1ccc2c(c1)OCCO2)Cc1nc2ccccc2c(=O)[nH]1 | inactive
Cc1cc(C(=O)OCC(=O)Nc2c(Cl)cccc2Cl)c(C)o1 | inactive
CCOC(=O)c1[nH]c(C)c(C(=O)c2ccc(C)cc2)c1C | inactive
Cc1ccccc1NC(=S)c1ccc2ccccc2n1 | inactive
CC(=O)Nc1ccc(S(=O)(=O)N2c3ccccc3C(C)=CC2(C)C)cc1 | 4.11 µM (active)
COC(=O)C1=C(C)NC(C)=C(C(=O)OC)C1/C=C/c1ccccc1 | 20.6 µM (active)
NCCNC(=O)Cc1ccc(NC(=O)Cc2ccc(Nc3ncnc4c3ncn4[C@@H]3O[C@H](CO)[C@@H](O)[C@H]3O)cc2)cc1 | 0.461 µM (active)
CCOC(=O)N1CCC(NC(=O)c2ccc3c(c2)N=C(C)c2c(C)ccc(C)c2S3)CC1 | 6.51 µM (active)
COC1=CC(=O)CC(C)C12Oc1c(Cl)c(OC)cc(OC)c1C2=O (stereo unspecified) | inactive
Cc1ccc2[nH]c(C(=O)NN=C3CCCCC3)c(-c3ccccc3)c2c1 | inactive
CCOc1ccc(CCNC(=O)c2cc(=O)[nH]c3ccc(S(=O)(=O)N4CCCCC4C)cc23)cc1OCC (stereo unspecified) | inactive
COc1ccc(NC(=O)C(=O)NCC2CCCN2S(=O)(=O)c2ccc(C)cc2)cc1 (stereo unspecified) | 0.517 µM (active)
CC[C@]12c3[nH]c4cc(CCC(=O)N(C)C)ccc4c3CCN1C(=O)[C@@H](CC(=O)NC/C=C(\C)CCC=C(C)C)C[C@@H]2C(=O)N1CCN(C(=O)c2ccco2)CC1 | inactive
CCCC1=Nc2cc(C(=O)NC3CCCCC3)ccc2Sc2ccc(C)cc21 | 0.259 µM (active)
Cc1ccsc1/C=N/NC(=O)c1cc(-c2ccncc2)nc2ccccc12 | 1.64 µM (active)
COc1cc(-c2noc(C)c2/C=C/c2ccc(N)cc2)cc(OC)c1OC | 1.3 µM (active)
CC(=O)[C@H]1CC[C@H]2[C@@H]3CCC4=CC(=O)CC[C@]4(C)[C@H]3CC[C@]12C | inactive
Cc1cc(C)c2cc(C=O)c(Cl)nc2c1 | 3.66 µM (active)
Cc1ccc2nc(NC(=O)c3ccccn3)sc2c1 | 1.16 µM (active)
COC(=O)c1cn(C(=O)c2ccc(OC)cc2)c2ccccc12 | inactive
CCOC(=O)CSC1=C(C#N)C(c2ccc(C)o2)CC(=O)N1 (stereo unspecified) | 4.11 µM (active)
CC1CCN(C(=O)CCCOc2cc(=O)n(C)c3ccccc23)CC1 | 23.1 µM (active)

SMILES | Potency
CCOC(=O)C(C)Oc1cccc2c(=O)n(CC(=O)NCc3ccc(F)cc3)ccc12 (stereo unspecified) | 2.59 µM (active)
COc1cc(C(=O)N/N=C/c2cc([N+](=O)[O-])cs2)cc(OC)c1OC | 20.6 µM (active)
CC(=O)c1ccc2c(c1)CC(C)C(=O)N2C (stereo unspecified) | inactive
COc1cccc2sc(Nc3nnc(-c4ccccc4Cl)o3)nc12 | 8.2 µM (active)
O=C(Oc1c(CN2CCOCC2)cc(Cl)c2cccnc12)c1ccccc1Cl | inactive
COc1cc(SSc2cc(OC)cc([N+](=O)[O-])c2N)c(N)c([N+](=O)[O-])c1 | inactive
CCOC(=O)C(C)Oc1cccc2c(=O)n(CC(=O)NCc3ccc4c(c3)OCO4)ccc12 (stereo unspecified) | 20.6 µM (active)
CCOC(=O)Cc1csc(NC(=S)NC(=O)c2ccccc2)n1 | inactive
Cc1cc(C(N)=O)nn1-c1c(Cl)cc(Cl)cc1Cl | inactive
CC1CCc2c(sc(NC(=O)CSc3nc(N)cc(=O)[nH]3)c2C(N)=O)C1 (stereo unspecified) | 10.3 µM (active)
O=C(COc1ccc(-c2ccccc2)cc1)N1CCN(S(=O)(=O)Cc2ccccc2)CC1 | inactive
Cc1nnc2ccc(-c3ccc(NS(=O)(=O)c4ccccc4[N+](=O)[O-])cc3)nn12 | 20.6 µM (active)
S=C(Nc1ccccc1)c1nc2ccccc2s1 | inactive
COc1ccc(/C=C/C(=O)c2cc(F)ccc2OC(=O)c2ccccc2OC)cc1OC | 1.3 µM (active)
COc1ccc2c(c1)C(C)=CC(C)(C)N2S(=O)(=O)c1ccc(NC(C)=O)cc1 | 3.26 µM (active)
Cc1nc2c(C(F)(F)F)cccc2c2c1CCS2 | 16.4 µM (active)
COc1cc(Nc2c3c(nc4ccccc24)CCC3)cc(OC)c1OC | 18.4 µM (active)
CCOc1ccccc1NS(=O)(=O)c1ccc(-c2cnc(C3CC3)o2)cc1 | 0.82 µM (active)
CNC(=S)N/N=C(\C)c1ccc(Cl)s1 | inactive
Nc1ccc(C(=O)n2c3ccccc3c3ccccc32)cc1 | 13 µM (active)
Cc1ccc(/C=N/NC(=O)COc2ccccc2-c2ccccc2)cc1 | 0.291 µM (active)
O=C(CCl)Nc1cccc(S(=O)(=O)NC2=NCCC2)c1 | 13 µM (active)
Cc1ccc(/C=N/NC(=O)C2COc3ccccc3O2)s1 (stereo unspecified) | 23.1 µM (active)
CCOc1cc(/C=N/O)ccc1OCc1ccccc1F | inactive
